Laboratory results taken from PubChem BioAssay (NCI).
The panel holds about 79,000 compounds, 15% with a hit somewhere; the sample as a whole holds those more often. Rule as the data show it: active = growth inhibition above about 70%; inactive = the rest.

Key:
[1] = NCI Yeast Anticancer Drug Screen. Data for the rad50 strain (AID 155);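 also: 0% = growth of vehicle-only cultures of the same strain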; conditions: S. cerevisiae rad50 strain growth inhibition; at 50.0 µM; stronger effect = higher value
How it was run: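 Compounds were tested on a yeast strain with an engineered DNA damage repair alteration; the reported value is growth inhibition normalised to vehicle treatment.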

[2] = NCI Yeast Anticancer Drug Screen. Data for the mec2-1 strain (AID 157); conditions: S. cerevisiae mec2-1 strain, at 50.0 µM, stronger effect = higher value
How it was run: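 Test agents were screened against the mec2-1 yeast strain, with defined DNA repair or cell cycle alteration. Growth was scored as inhibition against vehicle-only controls.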

[3] = NCI Yeast Anticancer Drug Screen. Data for the sgs1 mgt1 strain (AID 161);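 also: 0% = growth of cultures given vehicle only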; conditions: S. cerevisiae sgs1 mgt1 strain, at 50.0 µM, stronger effect = higher value
How it was run: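 Genetically altered yeast, compound exposure, growth inhibition relative to vehicle.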

[4] = NCI Yeast Anticancer Drug Screen. Data for the cln2 rad14 strain (AID 165);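 also: 0% = growth equal to vehicle treated cultures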; conditions: S. cerevisiae cln2 rad14 strain, at 50.0 µM, stronger effect = higher value
How it was run: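 Growth of compound-exposed yeast (cln2 rad14 genotype) measured and expressed as inhibition relative to vehicle.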

[5] = NCI Yeast Anticancer Drug Screen. Data for the bub3 strain (AID 167); conditions: S. cerevisiae bub3 mutant strain, at 50.0 µM, stronger effect = higher value
How it was run: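 Growth of a checkpoint-deficient yeast mutant is measured after compound exposure. Values represent inhibition relative to vehicle.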

[6] = NCI Yeast Anticancer Drug Screen. Data for the mlh1 rad18 strain (AID 175); conditions: S. cerevisiae mlh1 rad18 strain growth inhibition; at 50.0 µM; stronger effect = higher value
How it was run: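 In this whole-cell yeast screen, a strain with altered DNA damage repair is challenged with compound, and its growth is measured against matched vehicle-treated controls.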

Measured: growth inhibition

CN=C(N)NC
inactive: [1] -0.1% | [2] 2.45% | [3] 15.1% | [4] 24.1% | [5] 8.55% | [6] 20.1%

COc1ccc(/C(=N\O)c2nccc3cc(OC)c(OC)cc23)cc1OC
inactive: [1] 35.8% | [2] 14.2% | [3] 27.9% | [4] 9% | [5] -2.95% | [6] 18.4%

COc1ccc(-c2nnc(N)o2)cc1OC
inactive: [1] -34% | [2] -10.3% | [3] -16.1% | [4] 6.35% | [5] -13.9% | [6] -24.9%

CC(=O)Nc1ccc(N=C/C=C/c2ccccc2)cc1
inactive: [1] -24.6% | [2] -56.5% | [3] 5.9% | [4] 2.05% | [5] -44.5% | [6] 2.05%

COc1ccc(NC=O)c(C)c1
inactive: [1] -10.5% | [2] -38.8% | [3] -5.35% | [4] -10.3% | [5] 28.6% | [6] -29%

O=C(O)c1cc([N+](=O)[O-])cc(P(=O)(O)O)c1
inactive: [1] 2.55% | [2] -6.45% | [3] -2% | [4] -20.2% | [5] -3.55% | [6] 12.9%

Cc1cnc(-c2ccccc2)o1
inactive: [1] 8.7% | [2] 5.4% | [3] -4.8% | [4] 3.9% | [5] 0.9% | [6] -12.7%

Fc1ccc(C(=C(c2ccc(F)cc2)c2ccc(F)cc2)c2ccc(F)cc2)cc1
inactive: [1] 45.5% | [2] -15.2% | [3] 36.9% | [4] 9.55% | [5] 0.1% | [6] 7%

O=C1CCC2=NCc3c(ccc4ccccc34)N12
inactive: [1] 4.7% | [2] -0.85% | [3] -12.9% | [4] -42.9% | [5] -12.3% | [6] -4%

COc1ccc(OC)c2c1CCCC2
inactive: [1] -8.4% | [2] -5.95% | [3] -1.65% | [4] -7.35% | [5] 0.95% | [6] 7.1%

C=CS(=O)(=O)CCCCCCCCCCCCCCCCCC
inactive: [1] -2.35% | [2] 10.7% | [3] -18.4% | [4] -12.8% | [5] 5.3% | [6] 8.9%

O=S(=O)(NCCNS(=O)(=O)c1ccccc1)c1ccccc1
inactive: [1] -10.4% | [2] -13.8% | [3] 10.5% | [4] -44.5% | [5] 1.55% | [6] 4%

O=C(O)c1[nH]c(=O)[nH]c(=O)c1CN1CCCCC1
inactive: [1] -39.8% | [2] -21.6% | [3] -15.1% | [4] -29.9% | [5] -23.4% | [6] -0.75%

O=S(=O)(OI(O)CC(F)(F)F)C(F)(F)F
inactive: [1] 30.5% | [2] 48.1% | [3] -0.65% | [4] 5.9% | [5] 14.5% | [6] 39.5%

O=C(O)Cc1ccccc1Cl
inactive: [1] 24.4% | [2] 32.1% | [3] 6.55% | [4] -23.9% | [5] 14.8% | [6] 17.9%

Cc1ccccc1NN
inactive: [1] 29.1% | [2] 7.05% | [3] -2.3% | [4] -2.6% | [5] 4% | [6] 7.6%

C=CN1C(=O)NC2(CCCCC2)C1=O
inactive: [1] -33.8% | [2] -40% | [3] -40.4% | [4] 7.55% | [5] -10.3% | [6] -25.6%

CC(=O)OCCn1c2ccccc2nc2cc3c(cc21)c(Cl)c(=O)c1ccccc13
inactive: [1] 29.6% | [2] 14.3% | [3] 21.1% | [4] 25.6% | [5] -1.6% | [6] 13.4%

O=C(COc1ccc2c(=O)cc(-c3ccc(Cl)cc3)oc2c1)N1CCN(c2ccccc2)CC1
inactive: [1] 9.15% | [2] 7.05% | [3] -8.8% | [4] 29.1% | [5] 3.95% | [6] 10.9%

COC(=O)C1c2ccccc2CC(=O)N1N (stereo unspecified)
inactive: [1] -2.7% | [2] -8.5% | [3] -20.6% | [4] 8.25% | [5] 7.05% | [6] 9.15%

CNCCCCCCNc1cc(OC)cc2cccnc12
inactive: [1] 45% | [2] 18.7% | [3] 56% | [4] 7.05% | [5] 23.1% | [6] 58.8%
